Bioassay records: PubChem, National Center for Advancing Translational Sciences (NCATS)
MCF10A rereplic – induces DNA re-replication in MCF 10a normal breast cells; MCF 10A DNA re-replication, Hoechst nuclear intensity, 48 h; Potency, µM (titrated, usually from 46.1 µM), usual class: activators; 2.9% of 350,000 active; AID 624296; note: nearly all actives have a fitted effect of over 50% in size
PTAP TSG101 blk – blocks PTAP/TSG101 interaction to inhibit HIV-1 budding; Q99816; Fluorescence polarization, FITC-PTAP peptide / Tsg101 binding; Potency, µM (titrated, usually from 115 µM), most hits filed as inhibitors; 340,000 tested, under 10 active; AID 493005; active = well fitted inhibition curve with a large enough effect in the main read-out, with a control signal flat, not every such curve was filed as active; inconclusive = small, poorly fitted or top-dose-only effect, or effect the other way, or a change in a side signal; inactive = no such curve, though single readings can be large or run the other way
Target sequence (Q99816 whole entry, looked up): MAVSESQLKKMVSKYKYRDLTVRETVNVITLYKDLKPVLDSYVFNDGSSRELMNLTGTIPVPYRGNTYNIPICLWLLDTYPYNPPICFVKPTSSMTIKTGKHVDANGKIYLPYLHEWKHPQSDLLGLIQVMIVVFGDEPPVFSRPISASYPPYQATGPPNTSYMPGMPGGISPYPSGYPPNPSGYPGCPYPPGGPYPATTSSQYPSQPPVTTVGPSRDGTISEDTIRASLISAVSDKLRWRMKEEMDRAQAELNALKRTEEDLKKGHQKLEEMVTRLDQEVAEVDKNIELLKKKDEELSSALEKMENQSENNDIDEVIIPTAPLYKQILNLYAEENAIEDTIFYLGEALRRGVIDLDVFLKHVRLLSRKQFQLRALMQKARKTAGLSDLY
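Tsg101 binding domain (10 uM final) was mixed with compound and a FITC-labeled PTAP peptide (50 nM final) in HEPES pH 7.5 buffer with NaCl, Tween 20, EDTA and TCEP; fluorescence polarization was read after 20 min at r.t.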
KB-3-1 cytotox – kills parental KB-3-1 adenocarcinoma cells; Potency, µM (doses to about 46.1 µM), most hits filed as cytotoxic; 1.4% of 400,000 active; KB-3-1 viability, CellTiter-Glo ATP luminescence, 72 h; AID 1347075; note: nearly all actives have a fitted effect of over 60% in size
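72 h, 37 °C compound treatment of KB-3-1 parental cells; CellTiter-Glo added, 10 min, luminescence read. Data corrected against DMSO-only plates and normalized before curve fitting.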
SW480 rerep – DNA re-replication induction in SW480 cells | SW480 DNA re-replication, Hoechst DNA content imaging, 48 h | Potency, µM (doses to about 46.1 µM), actives largely listed as activators | 1.8% of 340,000 active; note: nearly all actives have a fitted effect of over 55% in size
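SW480 cells exposed to compounds for 48 hr at 37 C, 5% CO2, then Hoechst-stained 40 min. Nuclear DNA content imaged by fluorescence scanning (405 nm excitation, 500-530 nm emission); re-replication scored as increased high-intensity nuclei.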
KB-V1 cytotox – kills drug-selected multidrug resistant KB-V1 cells; Potency, µM (titrated, usually from 46.1 µM), actives largely listed as cytotoxic; KB-V1 MDR cells viability, CellTiter-Glo, 72 h; 3.4% of 400,000 active; note: nearly all actives have a fitted effect of over 60% in size
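qHTS viability screen in drug-selected KB-V1 MDR cells: 72 h compound treatment at 37 degrees C, ATP luminescence end point.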
PINK1 modulator – PINK1 expression modulation. PINK1 immunofluorescence, high-content cytometry, 24 h. 0.2% of 410,000 active. Potency, µM (highest dose often 76.6 µM), usual class: activators. AID 624263; active = well fitted activation curve with a large enough effect; inconclusive = small, poorly fitted or top-dose-only effect; cell line not stated here; note: nearly all actives have a fitted effect of over 65% in size
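A stable cell line was treated with compounds at 5 concentrations for 24 hours, with CCCP as control. PINK1 levels and mitochondrial localization were measured by immunofluorescence with mitochondrial, cell and nuclear markers after fixation, read by laser-scanning cytometry.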
Of the large screens only hits and unclear results are named; the others gave an inactive call. Most compounds without a hit are left out; they make up all but 6.8% or so of the library. Unless noted, calls come from the whole dose curve; as a rule, active = well fitted curve in the direction sought with a large enough effect; inconclusive = small, poorly fitted or top-dose-only effect, or another doubt; inactive = no such curve, though single readings can be large; an effect the other way counts as inactive or inconclusive.

CCOC(=O)C1=C(C)NC(=O)NC1c1ccc(-c2ccc(F)cc2)o1 (stereo not given)	KB-V1 cytotox inconclusive
COc1ccc(-c2cc(C(F)(F)F)nc(-n3cc(Cl)cn3)n2)cc1	MCF10A rereplic inconclusive, SW480 rerep inconclusive, KB-V1 cytotox 23.1µM
Cc1cc(C=C2C(=O)c3ccccc3C2=O)c(C)n1-c1ccc(Cl)cc1	PTAP TSG101 blk inconclusive, KB-3-1 cytotox inconclusive, KB-V1 cytotox 16.4µM, PINK1 modulator inconclusive
Cc1cccn2c(=O)c(C(=O)NC3CCCCC3C)c(O)nc12 (stereo not given)	KB-3-1 cytotox inconclusive, KB-V1 cytotox 16.4µM
O=C(Nc1ccccn1)C1CCCN(c2ncnc3c2nc2n3CCCCC2)C1 (stereo not given)	MCF10A rereplic 23µM
Nc1ncnc2c1ncn2[C@@H]1O[C@H](CO)C[C@H]1O	PINK1 modulator inconclusive
COc1cc2c(cc1OC)[C@H](Cc1ccc(O)cc1)NCC2	MCF10A rereplic 16.4µM, SW480 rerep inconclusive, KB-V1 cytotox inconclusive
CC(=O)N1CCOc2cc(S(=O)(=O)NCc3ccccc3Cl)c(Cl)cc21	none (no result: MCF10A rereplic, PTAP TSG101 blk, SW480 rerep)
O=C(C1CC12CCN(Cc1cccc3cccnc13)CC2)N1CCN(Cc2cccs2)CC1 (stereo not given)	none (no result: MCF10A rereplic, PTAP TSG101 blk, KB-3-1 cytotox, SW480 rerep, KB-V1 cytotox)
CCOc1ccccc1NC(=O)C(OC(=O)c1ccc(N(C)C)cc1)c1ccccc1 (stereo not given)	KB-V1 cytotox 9.2µM
Cn1cc(-c2cc3n(n2)CCC(=O)N3CC(=O)NCc2ccc(Cl)cc2)c2ccccc21	none (no result: MCF10A rereplic, PTAP TSG101 blk, SW480 rerep)
CCc1ccc2ncc3c(-c4ccc(C)cc4)nn(CC(=O)Nc4ccc(C)cc4)c3c2c1	none (no result: MCF10A rereplic, PTAP TSG101 blk, SW480 rerep)
COC(=O)CSc1nc2cc3c(cc2cc1C)OCO3	none
Cc1c(NS(=O)(=O)c2ccc(N(C)C3CCCCC3)c([N+](=O)[O-])c2)c(=O)n(-c2ccccc2)n1C	KB-3-1 cytotox inconclusive, SW480 rerep inconclusive, KB-V1 cytotox 15µM
Cc1ccc(OCC(=O)N2CCN(c3nnc(-c4ccc(C)cc4)c4ccccc34)CC2)cc1	MCF10A rereplic inconclusive, KB-3-1 cytotox 16.4µM, SW480 rerep inconclusive, KB-V1 cytotox 2.59µM
O=C(NCC1Cc2cccc(-c3cccnc3)c2O1)c1ccc2cc[nH]c2c1 (stereo not given)	none (no result: MCF10A rereplic, PTAP TSG101 blk, KB-3-1 cytotox, SW480 rerep, KB-V1 cytotox)
Cn1nc(-c2ccc(Cl)cc2)c2cc(C(=O)NC3CC3)sc21	MCF10A rereplic 6.5µM, SW480 rerep inconclusive, KB-V1 cytotox inconclusive
Cc1noc(C)c1COC(=O)c1ccc(N(C)C)cc1	KB-3-1 cytotox inconclusive, KB-V1 cytotox 4.1µM
Cc1ccc(-c2cc(C(=O)Nc3nccs3)c3ccccc3n2)c(C)c1	MCF10A rereplic inconclusive, KB-V1 cytotox 13µM
CC1C(=O)N2CCCc3cc(S(=O)(=O)Nc4ccc(Br)cc4F)cc1c32 (stereo not given)	none (no result: MCF10A rereplic, PTAP TSG101 blk, KB-3-1 cytotox, SW480 rerep, KB-V1 cytotox)
Cc1ncc(CN2CCCC(C(=O)Nc3ccc(-c4cccc(F)c4)cc3)C2)cn1 (stereo not given)	SW480 rerep inconclusive
Cc1cc(NC(=O)Cn2cnc3sc(C)c(-c4ccccc4)c3c2=O)no1	MCF10A rereplic inconclusive, KB-V1 cytotox 20.6µM
COc1ccc(Cl)cc1NC(=O)CN(C)C(=O)CN1C(=O)NC(C)(c2ccc3ccccc3c2)C1=O (stereo not given)	MCF10A rereplic inconclusive, KB-3-1 cytotox 10µM, KB-V1 cytotox inconclusive
Cc1ccccc1NS(=O)(=O)c1cc(C(=O)Nc2cccc(N(C)S(C)(=O)=O)c2)ccc1C	MCF10A rereplic 15µM
CC1=CC(C)(C)N(S(=O)(=O)c2ccc(C)cc2)c2cc(C)ccc21	MCF10A rereplic inconclusive, KB-3-1 cytotox 3.66µM, SW480 rerep 7.31µM, KB-V1 cytotox 6.51µM (no result: PINK1 modulator)
COc1cccc2cc(-c3nc4sc(C(=O)Nc5ccc(F)cc5F)c(C)c4c(=O)[nH]3)c(=O)oc12	PINK1 modulator inconclusive (no result: MCF10A rereplic, PTAP TSG101 blk, SW480 rerep)
Nc1ccc(/C=C/c2ccnc3ccccc23)c(N)c1	none (no result: MCF10A rereplic, PTAP TSG101 blk, SW480 rerep, PINK1 modulator)
